From the supplement of paper PMC10105736 come the findings set out here.

Experiment in all cases: MAPPIT interaction score (arbitrary units); higher = stronger binary interaction signal, active = hit call of the paper;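 active = MAPPIT score above the 99th percentile of random reference set scores in the same batch; inactive = at or below it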
One assay deals with Act57B. The following applies: MAPPIT configuration: N-N; pair source set: screen_1. On the procedure: (§1)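 MAPPIT in HEK293T cells: Drosophila bait and prey ORFs (from the FlyBi ORF collection) were co-transfected in quadruplicate, with two wells stimulated by erythropoietin. Interaction-dependent JAK-STAT activation was read out with a STAT-responsive firefly luciferase reporter. Positive calls use the 99th percentile of random reference set (RRS) scores within each batch […]. Batches Dvs01 and Dvs02 used the N-N configuration and Dvs04 the N-C configuration. Pairs come from FlyBi screens, CuraGen, DPiM, Finley Y2H, Lit-BM-16, Lit-BS-16 and RRS.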

In a further assay the target is Ald1. The following applies: pair source set: Lit-BM-16. The method, then:
as §1

In the next assay the target is Arc1. The following applies: MAPPIT configuration: N-N. The method, then:
as §1

For a further assay, the target named is CG34382. To be noted: MAPPIT configuration: N-N; pair source set: Curagen_high_conf. The method, then: as §1
In another assay the target is CG8441. The following applies: MAPPIT configuration: N-N; pair source set: Lit-BS-16. The method, then:
as §1

Another assay addresses Pbgd. To be noted: MAPPIT configuration: N-N; pair source set: DPIM. The method, then:
as §1

The next assay concerns the target Arts. To be noted: MAPPIT configuration: N-N; pair source set: Finley_Y2H. On the procedure: as §1
In a further assay the target is Pu. The following applies: MAPPIT configuration: N-N; pair source set: screen_1. On the procedure: as §1
The next assay has as its target Vinc. The following applies: pair source set: Lit-BM-16. The method, then: as §1
The target in a further assay is Adar. To be noted: MAPPIT configuration: N-N; pair source set: RRS. The method, then: as §1
The next assay has as its target Arc2. The following applies: MAPPIT configuration: N-N; pair source set: screen_1. The method, then: as §1
The target of a further assay is ArfGAP3. The following applies: MAPPIT configuration: N-N; pair source set: Curagen_high_conf. On the procedure: as §1
In a further assay the target is Art8. The following applies: MAPPIT configuration: N-N; pair source set: Curagen_high_conf. On the procedure: as §1
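Further: HEK293T cells with Epo stimulation, STAT-responsive firefly luciferase reporter, fold induction versus unstimulated cells divided by the larger fold induction of two negative controls lacking either bait or prey.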

B1: CG12206 (protein)
chain: MAAITSNVSRLEPMRGISIIIESPEVATATPPPATTTATAEAEAATKQVAPTAKSNSNTEMSLKSQAAGMLLAFGDTAATAKDNLETSYDTAAKSTAAPETNKIYPQLLLRIGGEIAGATASAEAAASAATAAAATATSPTIISCNGEIAASQAAATAADTAATLQHNNTVKIQIESQGQQRTLGKQISVVKLNEGVEEMQQHMCYLVDTSGQYSPCETLDSGTGSDLENHPQQQQQPQQVRSPQLELHLQTTRLMVNEEADHKHSPLETPSPVPKRAYSLTDDSEECDESSNSSLSCDSLHSGGLLPTTLLRDIRFRERASGPLVTKINGRPLQFETDGYYTFHVREHENFRSFGSNSSTEYEAQHFTDEQPGEDFVGFRDIRTAGKLAGNSTIKSAKGTVRGVKNRVRNGVATFLQLQQPNVKNYMEKDVGKVVLYTTSMGIIRDTYAKCANVKKILRTLLIKFEERDIFMSVEYQQEMRERMQDETIRVPQLFVEGQLIGDANIVERLNESGELRQLLRPYKSIATAYTCQTCGGYRMLPCPACNGSKKSMHRNHFTAEFVALKCMNCDEVGLIKCPNC
On to B1, for which, in the assay with Act57B, the MAPPIT interaction score is 1.77 (inactive).

B2: Ald1 (protein)
chain: MTTYFNYPSKELQDELREIAQKIVAPGKGILAADESGPTMGKRLQDIGVENTEDNRRAYRQLLFSTDPKLAENISGVILFHETLYQKADDGTPFAEILKKKGIILGIKVDKGVVPLFGSEDEVTTQGLDDLAARCAQYKKDGCDFAKWRCVLKIGKNTPSYQSILENANVLARYASICQSQRIVPIVEPEVLPDGDHDLDRAQKVTETVLAAVYKALSDHHVYLEGTLLKPNMVTAGQSAKKNTPEEIALATVQALRRTVPAAVTGVTFLSGGQSEEEATVNLSAINNVPLIRPWALTFSYGRALQASVLRAWAGKKENIAAGQNELLKRAKANGDAAQGKYVAGSAGAGSGSLFVANHAY
Regarding B2, the MAPPIT interaction score in the assay with Ald1 (MAPPIT configuration: N-C) was 1.2 (inactive); in the assay with Ald1 (MAPPIT configuration: N-N) it was 4.7 (active).

B3: Arc1 (protein)
chain: MAQLTQMTNEQLRELIEAVRAAAVGAAGSAAAAGGADASRGKGNFSACTHSFGGTRDHDVVEEFIGNIETYKDVEGISDENALKGISLLFYGMASTWWQGVRKEATTWKEAIALIREHFSPTKPAYQIYMEFFQNKQDDHDPIDTFVIQKRALLAQLPSGRHDEETELDLLFGLLNIKYRKHISRHSVHTFKDLLEQGRIIEHNNQEDEEQLATAKNTRGSKRTTRCTYCSFRGHTFDNCRKRQKDRQEEQHEE
On to B3, for which the MAPPIT interaction score was 4.55 (active) with Arc1 (pair source set: screen_1); 3.68 (active) with Arc1 (pair source set: screen_2); 0.00338 (inactive) with CG34382; -0.34 (inactive) with CG8441; 0.22 (inactive) in the assay with Pbgd.

B4: CAP (protein)
chain: MEPGTIPSPVSAPVAAPVTPSAVAAPVQVVSPAAVAPAPAAPIAVTPVAPPPTLASVQPATVTIPAPAPIAAASVAPVASVAPPVVAAPTPPAASPVSTPPVAVAQIPVAVSAPVAPPVAATPTPVAPIPVAAPVIATPPVAASAPTPAAVTPVVSPVIATPPVVPANTTVPVAAPVAAVPAAVPVVAPVLAPAVAPAVAPVVAETPAPPPVAEIPVATIPECVAPLIPEVSVVATKPLAAAEPVVVAPPATETPVVAPAAASPHVSVAPAVETAVVAPVSASTEPPVAAATLTTAPETPALAPVVAESQVAANTVVATPPTPAPEPETIAPPVVAETPEVASVAVAETTPPVVPPVAAESIPAPVVATTPVPATLAVTDPDVTASAVPELPPVIAPSPVPSAVAETPVDLAPPVLPPVAAEPVPAVVAEETPETPAPASAPVTIAALDIPEVAPVIAAPSDAPAEAPSAAAPIVSTPPTTASVPETTAPPAAVPTEPIDVSVLSEAAIETPVAPPVEVTTEVAVADVAPPEAAADLIIEPVEPPAPIPDLLEQTTSVPAVEAAESTSSPIPETSLPPPNEAVASPEVAVAPITAPEPIPEPEPSLATPTEPIPVEAPVVIQEAVDAVEVPVTETSTSIPETTVEYPVAEKVLDPAITEAPVTTQEPDVANINDGAPATEITTPAVEIVTAAAEVSDTAIPLIDPPVPQEIAVAEIPETETKPAEVIVEQSTIPIEAPVPEVSKYAEPVISEAPAAEVPITAGDNPDNTSVGISEVVPTIAEKAVEEVPTSEIPEQSSSPSDSVPVAKITPLLRDLQTTDVSLLAIAATLDAIGEKLKDQKARNQQVMDRLCEIEKILGPPKSN
For the molecule B4, the MAPPIT interaction score is 0.381 (inactive) with Arts, -0.205 (inactive) in the assay with Pu, 2.37 (inactive) with Vinc (MAPPIT configuration: N-C) and 2.53 (inactive) with Vinc (MAPPIT configuration: N-N).

B5: GstZ2 (protein)
chain: MSTNLCPNASSSDIQPILYSYWRSSCSWRVRIAMNLKEIPYDIKPISLIKSGGEQHCNEYREVNPMEQVPALQIDGHTLIESVAIMHYLEETRPQRPLLPQDVHKRAKVREIVEIICSGIQPLQNLIVLIHVGEEKKKEWAQHWITRGFRAVEKALSTSAGKYCVGDEISMADCCLVPQVFNARRFHVDLRPYPIILRIDRELESNPAFRAAHPSNQPDCPPELPNK
For B5, the MAPPIT interaction score with Adar was 0.0763 (inactive).

B6: Arc2 (protein)
chain: MTQMSDEQFRIFIETIKSLGPIKEEPPSKGSFSNCTVRFSGQRDHDAVDEFINAVETYKEVEGISDKDALKGLPLLFKSIAVVWWKGVRRDAKTWSDALQLLRDHFSPTKPSYQIYMEIFETKQSYDEVIDSFICKQRALLAKLPEGRHDEETELDFIYGLMQPKYRESIPRHEVKTFRELLDRGRTVERTRH
Consider B6, for which the MAPPIT interaction score with Arc2 was 6.05 (active).

B7: CG16894 (protein)
chain: MWYSTVRNPSIALIKQGYHILAEYNLVKEELKNIYAIPSYACGLHWFGVIFVHSGIYAGSVFRFSILLPENFPADISLPTVVFSTEVLHPHICPQNKTLDLAHFLNEWRKDEHHIWHVLRYIQAIFADPEGSICTGQSSSGDLVIMDEVRNMNALNMLAKSRPEYIKRVQEQAILSRNLIYDRPPTEDPHYIIVEPYCAERHLKFMDQLKSPCWKEATSMDCSQPSEYLGHIDSSRQLDEEEANQVEKLHRGRIPEHQREESEVSL
B7: in the assay with ArfGAP3, the MAPPIT interaction score was 0.483 (inactive).

B8: Ntmt (protein)
chain: MTTTLEEQLSDKLQMMDETTDKVQGSSKQKDDSSIAASSDAKTASPSSSDSSTKVAAPESEFYNKAQKYWSEVPATVNGMLGGLGYISAIDIQGSNVFLREIRVPGNRLALDCGAGIGRVTRNLLIPRFSCVDLVEQDPAFADKAREYCTSEDGSRGKVGQIYNVGLQKFTPTQQYDLVWTQWVLGHLTDRDLVSFFRRIKQGLAPGAFLCLKENVSSSKKTVEDRNDSSVTRPLDSYEHFLKEAGFRIVRKVKQQNFPKGLFPVYMIACKPVSKE
Consider B8, for which the MAPPIT interaction score with Art8 was 3.74 (active).
